This passage reports Percent Effect results from ChEMBL document CHEMBL3988442, “University of Dundee, Small-Polar-MMV Screening Library” (2021).

The structures appear in SMILES notation.

The assay deals with Shiga toxin 2 (Escherichia coli O157:H7) (UniProt P09385+P09386). Description: E. coli 0.157:H7 Shiga Toxin SOP - stx2 screening assay. It counts as functional. Set-up: scale not given: direction of the effect not stated beside the values. The following applies: 30 µM.
As for `Cc1nc(CN2C(=O)CC[C@@H]3[C@H]2CCN3C(=O)NC2CC2)cs1`, the Percent Effect was -11.4%.
Under `CO[C@@H]1CC[C@H]2[C@H]1OCCN2C(=O)C1=CCCC1` stands -25.5%.
Under `CCc1nc(CN2CCCC(NCc3cc(C)no3)C2)no1` (stereo not given) stands 9.82%.
The result for `CC(C)S(=O)(=O)c1nnc(CCNC(=O)OC(C)(C)C)o1` reads -59.2%; that for `Cc1noc(C)c1C(=O)N1CC[C@H]2C[C@@H](c3ccncn3)O[C@@H]2C1`, 3.86%; that for `Cc1cn2c(n1)CCC(NC(=O)CCn1cncn1)C2` (stereo not given), 21.7%.
For `Cc1cccc(CN2C[C@@H]3CN(C(=O)[C@H]4CCCO4)C[C@@H]3C2=O)c1`, the Percent Effect was -9.8%.
As for `CN(C)S(=O)(=O)N1CC[C@@H]2CN(Cc3cnn(C)c3)C[C@@H]2C1`, the Percent Effect was -8.71%.
The result for `Cc1cc(NC(=O)CN2CCn3c(nnc3C(C)C)C2)no1` reads -39.9%; that for `COC(=O)c1ccc(S(=O)(=O)NCc2cccnc2N(C)C)cc1`, 12%; that for `Cc1noc(C(C)C)c1C(=O)NS(=O)(=O)c1ccc(Cl)cc1`, 13.7%.
The result for `O=C(c1cccnc1-n1cccn1)N1CCN(CC2CC2)CC1` reads 7.9%.
The result for `O=C(c1csc(-c2cccs2)n1)N1CCCC1Cn1cccn1` (stereo not given) reads 37.2%; that for `CC1=Nc2c(c(=O)[nH]n2C(C)C)C(c2ccccc2)S1` (stereo not given), 1.24%.
As to `COC(=O)CC(c1ccccc1)c1oc(C)cc(=O)c1O` (stereo not given), the Percent Effect was -6.67%.
The result for `Cn1ccc(CN2CCC(c3ccccc3)CC2)cc1=O` reads -3.12%; that for `CCc1nc(CN2CCCN(C(=O)c3cn[nH]c3CC)CC2)cs1`, -78.4%; that for `CCc1nc(C2CCCN2Cc2nc3ccccc3o2)no1` (stereo not given), 9.5%.
The result for `Cn1cc(CN2CCC3(C2)CN(Cc2ccsc2)C3)cn1` reads -10.4%.
Under `Cc1cc(NC(=O)CN2CCc3cnc(C)nc3C2)on1` stands -34.7%; under `COCCCC1(CO)CCCN(CCS(C)(=O)=O)C1` (stereo not given), 0.747%; under `Cc1nc(C)n(C2CCCN(C(=O)c3csnn3)C2)n1` (stereo not given), 18.7%.
As to `Cc1ccc(N2CCCc3sc(C(=O)NCc4cccnc4)nc32)nn1`, the Percent Effect was -41.7%.
Regarding `c1ccc(-c2nc(CN3CCCC3Cn3cncn3)cs2)cc1` (stereo not given), the Percent Effect was found to be 5.25%.
Under `Cc1ccccc1CNc1nc(O)cc(C2CC(=O)N(C)C2)n1` (stereo not given) stands 0.153%.
The result for `CCOCC(=O)NC1(c2cccc(Br)c2)CC1` reads -5.68%; that for `CN1CC(=O)N(c2cnn(C)c2)CC12CCN(C(=O)c1ccsc1)C2` (stereo not given), -1.99%; that for `Cc1nc(CNC(=O)NCCc2ccc(N(C)C)cc2)cs1`, 16.6%.
Under `O=C(COCc1nc(-c2ccncc2)no1)N1CCCC1` stands -21.3%.
Consider `Cc1cccc(-c2ccc3nc(C4CCN(CC5CC5)CC4)nn3c2)c1`, for which the Percent Effect is -31.4%.
The result for `CN1CC(=O)N(c2cnn(C)c2)CC12CCN(Cc1ccccc1)C2` (stereo not given) reads -5.72%; that for `CC(NC(=O)NCCCc1n[nH]c(N)c1C#N)c1cccs1` (stereo not given), -34.7%.
The result for `COc1ccccc1OCc1cc(C(=O)N2C[C@H](O)[C@@H](N(C)C)C2)n[nH]1` reads -9.19%.
Turning to `N#CC1(C(=O)NCCCNc2ccc(C(F)(F)F)cn2)CCCC1`, the Percent Effect was found to be 21.2%.
Under `CC(=O)N1CCOC(c2cc(N3CC(O)C3)nc(C)n2)C1` (stereo not given) stands 6.14%; under `Cc1ccc(NCc2cncc3c2CCN(C(=O)C2CC=CC2)C3)nn1`, -38%; under `CCCc1nc(CN2CCN(CC(O)c3ccccc3)CC2)no1` (stereo not given), -3.05%.
The result for `COCCN1CCC(CNC(=O)C2(c3cccc(C)c3)CC2)CC1` reads -5.28%.
For `CN(C)C(=O)N1Cc2nnn(C)c2C(COCC2CC2)C1` (stereo not given), the Percent Effect is -35.2%.
The result for `c1ccc(C[C@H]2CN(Cc3nccs3)CC[C@H]2OCC2CC2)cc1` reads 16%.
